From PubChem BioAssay
Values joined by “and” are separate entries in the source; they are usually repeats but may differ in a detail not shown here. Equal values may be shown once. Active and inactive are the calls of the source.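 Rule for the calls, unless noted: active = compounds whose cell count with miR-34 switched on is under 0.7 times the count with it off; inactive = the rest.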

How the values were obtained:
[1] = test system: Aerobactin synthetase IucA (Klebsiella pneumoniae); assay: inhibition of K. pneumoniae IucA enzyme – biochemical, Tocris library, absorbance (AID 1345561; call rule not given here;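 note: 100% = enzyme without compound and 0% = no enzyme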); conditions: purified IucA enzyme assay, absorbance (OD) read-out; stronger effect = lower value;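 tested at 8 µM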
[2] = viability loss with induced miR-34 in A549 – imaging, A549 dox-inducible miR-34, nuclei and caspase counts, primary screen (AID 1347080); conditions: A549 miR-34 inducible, Hoechst nuclei count, 48 h
[3] = galactose survival enhancers in mitochondrial complex I cybrids – cell-based, galactose medium, ATP luminescence, primary screen (AID 1645843;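 active = z-score of at least 1.8 in each of two replicates, scored against plate mean and spread of sample wells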;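 note: positive z means more ATP and so rescue of galactose-driven cybrid death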); conditions: complex I mutant cybrid cells, 72 h, stronger effect = higher value
[4] = MELAS cybrid and Rieske KO viability enhancers – cell-based, MELAS cybrids, Rieske KO mouse fibroblasts, CellTiter-Glo, primary screen (AID 1508586;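 active = mean z-score across replicates of 1.96 or higher in either the MELAS or the Rieske mutant cell line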;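 note: z relative to plate mean and SD of compound and empty wells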); conditions: low glucose
[5] = P. berghei load reduction in hepatocytes – cell-based, HepG2, luciferase luminescence, HepG2 viability, primary screen (AID 624349; in the data active = parasite load remaining mostly below about 12%, no sharp cut-off; inactive = mostly above about 10%;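 note: 100% = mean of DMSO negative control wells on the same plate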); conditions: P. berghei liver stage in HepG2, luciferase luminescence, concentration not given here; parasite load remaining: stronger effect = lower value; viability: measured here: HepG2 viability without parasites
[6] = test system: Hepatitis C virus NS3 helicase; assay: blockers of NS3h binding to ssDNA – biochemical, fluorescence polarization, LOPAC1280 library, primary screen (AID 687035; in the data active = inhibition above about 37%); conditions: Purified HCV NS3 helicase, Cy5-dT15 ssDNA binding fluorescence polarization; stronger effect = higher value; concentration not given here
[7] = compounds altering Cy5-DNA-NS3h complex signal – biochemical, LOPAC1280, artefact control for HCV NS3 helicase inhibitor project (AID 687037; call rule not given here); conditions: Cy5-DNA-NS3h complex fluorescence interference counterscreen
[8] = chitosan synthesis blockers in C. neoformans – flow cytometry, Cibacron Brilliant Red staining (AID 1347148; call rule not given here;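 note: compound exposure lasted three days at 37 degrees C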); conditions: Cryptococcus neoformans chitosan, stronger effect = lower value; at 10 µM unless noted
[9] = stronger effect = lower value, cell number ratio, induced over uninduced
[10] = measured here: relative caspase fold change +Dox/-Dox
[11] = measured here: total cells with miR-34 induction, stronger effect = lower value
[12] = measured here: total cells without miR-34 induction
[13] = MELAS cybrid survival, CellTiter-Glo 48 h, stronger effect = higher value
[14] = Rieske KO mouse fibroblast survival, CellTiter-Glo 72 h

SMILES	remaining activity [1]	fold change [2, 9]	fold change [2, 10]	cell count [2, 11]	cell count [2, 12]	z-score [3]	z-score [4, 13]	z-score [4, 14]	parasite load remaining [5]	viability [5] [%]	inhibition [6]	fluorescence ratio (interference) [7]	fold fluorescence [8]
Oc1ccc(-c2c(-c3ccccc3)nn3c(C(F)(F)F)cc(C(F)(F)F)nc23)cc1	95% (inactive)	0.915 (inactive)	2.74	8170	8930	0.225 (inactive)							
Clc1cccc2c1CN(C1=NCCN1)C2	99.4% (inactive)	0.914 (inactive)	0.792	9080	9940	-0.085 (inactive)							
O=C1C(=O)N(Cc2ccc(Cl)c(Cl)c2)c2ccccc21	89.3% (inactive)	0.946 (inactive) and 0.932 (inactive)	0.72 and 1.49	8180 and 7960	8650 and 8540	-0.685 (inactive)	-0.161 (inactive)	-0.14					
Nc1nc(NCCc2ccc(O)cc2)nc2nc(-c3ccco3)nn12	109% (inactive)	0.809 (inactive)	1.15	6780	8380	-0.54 (inactive)							
CCCCC1CCC(c2nc(-c3ccncc3)no2)CC1 (centres undefined)	122% (inactive)	0.974 (inactive) and 0.949 (inactive)	0.608 and 1.14	5260 and 8140	5400 and 8570	-0.62 (inactive)							
CCCCCCCCCCCCCCCCn1cc[n+](Cc2ccccc2)c1C	93.9% (inactive)	0.951 (inactive) and 0.701 (inactive)	0.478 and 0.77	1020 and 275	1080 and 392	-0.7 (inactive)	0.978 (inactive)	-3.72	41.6% (inactive)	156			
O=C(CCCCCN1C(=O)c2cccc3cccc(c23)C1=O)NO	87.2% (inactive)	0.869 (inactive) and 1.23 (inactive)	0.881 and 1.17	1710 and 2290	1970 and 1860	-0.53 (inactive)	1.18 (inactive)	1.2					
Cc1ccc2c(=O)c3ccccc3n(CCCN)c2c1C	96.6% (inactive)	1.17 (inactive)	1.36	2370	2020	-0.58 (inactive)							
COc1cc2ncnc(Nc3ccc(Cl)cc3F)c2cc1OC	98.6% (inactive)	0.989 (inactive) and 1 (inactive)	0.8 and 1.6	5840 and 6100	5900 and 6080	0.365 (inactive)	-0.209 (inactive)	-0.0991					
C1CCC(N=C(NC23CC4CC(CC(C4)C2)C3)N2CCOCC2)CC1	116% (inactive)	0.989 (inactive)	0.888	8260	8350	-0.33 (inactive)					-4% (inactive)	1 (inactive)	11.7 [at 130.9 µM] (inactive)
CC[C@H](CO)Nc1nc(Nc2cccc(-c3ccccn3)c2)c2ncn(C(C)C)c2n1	119% (inactive)	1.12 (inactive)	1.35	1500	1340	-0.95 (inactive)							
